A short description of experiment [1]: antimalarial activity against Dd2 strain (AID 2302;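 active means growth inhibition above 50% at the single 2 µM test dose, taken to imply half-maximal potency below 2 µM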;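 further: 0% = DMSO untreated growth and 100% = chloroquine plus artemisinin killed control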). Conditions: P. falciparum Dd2 in RBCs, LDH growth readout, 72 h; at 2 µM; active compounds read high.
A short description of experiment [2]: HepG2 cytotoxicity, primary screen, cytotoxicity control for P. falciparum antimalarial project, cell-based, ATP luminescence (AID 2303;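 active means inhibition above 50%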;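 further: 0% = DMSO wells and 100% = digitonin-killed cells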). As to conditions: HepG2 viability, 24-48 h, at 10 µM, active compounds read high.
In experiment [3] the target is L-lactate dehydrogenase (Plasmodium falciparum (isolate CDC / Honduras)) (UniProt Q27743). The experiment in a line: PfLDH activity inhibition – cell lysate, 3D7 strain, counter-screen for P. falciparum growth inhibition project (AID 2304).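 Further: 0% = vehicle and 100% = reference inhibitor.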 Conditions: P. falciparum 3D7 crude extract, LDH APAD/NBT absorbance; at 2 µM; active compounds read high.
Chain of L-lactate dehydrogenase (Plasmodium falciparum (isolate CDC / Honduras)) (Q27743 whole entry, looked up): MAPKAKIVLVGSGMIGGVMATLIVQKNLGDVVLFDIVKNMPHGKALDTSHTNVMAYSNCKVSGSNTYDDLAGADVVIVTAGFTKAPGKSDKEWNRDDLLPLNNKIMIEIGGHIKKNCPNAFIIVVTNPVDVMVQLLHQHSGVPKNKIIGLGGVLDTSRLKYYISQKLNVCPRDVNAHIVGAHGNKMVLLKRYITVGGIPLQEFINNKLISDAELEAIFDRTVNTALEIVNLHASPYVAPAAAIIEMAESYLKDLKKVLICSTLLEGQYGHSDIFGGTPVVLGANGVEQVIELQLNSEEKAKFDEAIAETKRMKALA
Experiment [4] in a line: inhibition of 3D7 malaria parasite growth – strain 3D7 (AID 2306).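 Further: 0% = DMSO wells and 100% = chloroquine plus artemisinin control wells.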 Conditions: P. falciparum 3D7 erythrocytic growth, LDH absorbance, 72 h; at 2 µM; active compounds read high.
Experiment [5] deals with Calcium-dependent protein kinase 1 (Plasmodium falciparum (isolate 3D7)) (UniProt P62344). Briefly: PfCDPK1 kinase inhibitors, biochemical, TCAMS library (AID 1159585; cut-off not given, nearly all actives have IC50 up to about 0.98 µM;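 further: inhibitors leave more ATP so luminescence rises with inhibition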). As to conditions: recombinant PfCDPK1, Kinase-Glo ATP depletion luminescence. On the technique in general: Kinase-Glo reads ATP consumption through a luciferase reaction.
Chain of Calcium-dependent protein kinase 1 (Plasmodium falciparum (isolate 3D7)) (P62344 whole entry, looked up): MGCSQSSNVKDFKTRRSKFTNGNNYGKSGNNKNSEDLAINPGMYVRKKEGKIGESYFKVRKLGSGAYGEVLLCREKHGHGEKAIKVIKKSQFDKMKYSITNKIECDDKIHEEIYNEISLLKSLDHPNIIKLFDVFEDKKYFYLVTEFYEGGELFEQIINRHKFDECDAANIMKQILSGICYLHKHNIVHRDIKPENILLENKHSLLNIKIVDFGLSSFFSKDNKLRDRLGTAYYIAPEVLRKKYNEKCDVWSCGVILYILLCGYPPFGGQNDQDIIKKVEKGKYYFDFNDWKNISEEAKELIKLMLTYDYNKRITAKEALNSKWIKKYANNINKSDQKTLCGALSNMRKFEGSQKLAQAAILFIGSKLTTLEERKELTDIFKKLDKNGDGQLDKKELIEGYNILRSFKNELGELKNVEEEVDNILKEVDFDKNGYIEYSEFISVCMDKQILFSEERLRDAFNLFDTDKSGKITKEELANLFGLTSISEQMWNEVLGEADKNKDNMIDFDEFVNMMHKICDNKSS
The target of experiment [6] is Plasmodium falciparum protein kinase 6 (PK6, PF3D7_1337100) (UniProt Q8IDW1). Briefly: PfPK6 kinase inhibitors, biochemical, TCAMS library (AID 1159586). Conditions: recombinant PfPK6, Kinase-Glo ATP depletion luminescence.
Chain of Plasmodium falciparum protein kinase 6 (PK6, PF3D7_1337100) (Q8IDW1 1-305): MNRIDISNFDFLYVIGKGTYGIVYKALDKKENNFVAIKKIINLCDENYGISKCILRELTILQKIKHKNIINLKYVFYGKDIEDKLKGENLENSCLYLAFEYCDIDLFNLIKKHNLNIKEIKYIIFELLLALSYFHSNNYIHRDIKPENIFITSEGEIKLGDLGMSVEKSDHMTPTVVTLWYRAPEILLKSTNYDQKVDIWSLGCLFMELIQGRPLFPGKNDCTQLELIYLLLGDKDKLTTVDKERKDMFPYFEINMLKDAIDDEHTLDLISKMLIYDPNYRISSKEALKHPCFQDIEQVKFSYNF
For experiment [7], the target named is Protein kinase 7 (PK7), Plasmodium falciparum 3D7 (PF3D7_0213400) (UniProt Q7YTF7). Briefly: inhibition of Plasmodium PK7 catalytic activity – biochemical, TCAMS antimalarial set, Kinase-Glo luminescence (AID 1159587). As to conditions: recombinant PfPK7, Kinase-Glo ATP depletion luminescence.
Chain of Protein kinase 7 (PK7), Plasmodium falciparum 3D7 (PF3D7_0213400) (Q7YTF7 1-343): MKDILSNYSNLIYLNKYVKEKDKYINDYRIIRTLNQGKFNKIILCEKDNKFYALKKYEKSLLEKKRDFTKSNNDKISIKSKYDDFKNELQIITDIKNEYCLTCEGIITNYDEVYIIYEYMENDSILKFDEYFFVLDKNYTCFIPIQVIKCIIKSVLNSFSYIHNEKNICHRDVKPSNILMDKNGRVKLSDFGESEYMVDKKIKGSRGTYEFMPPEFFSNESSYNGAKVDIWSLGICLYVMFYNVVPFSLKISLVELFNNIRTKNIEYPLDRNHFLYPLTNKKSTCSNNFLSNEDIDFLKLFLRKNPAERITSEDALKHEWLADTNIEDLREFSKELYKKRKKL
The target in experiment [8] is Calcium-dependent protein kinase 4 (Plasmodium falciparum (isolate 3D7)) (UniProt Q8IBS5). Briefly: PfCDPK4 kinase inhibitors, biochemical, TCAMS library (AID 1159588; cut-off not given, nearly all actives have IC50 up to about 0.91 µM). Conditions: recombinant PfCDPK4, Kinase-Glo ATP depletion luminescence.
Chain of Calcium-dependent protein kinase 4 (Plasmodium falciparum (isolate 3D7)) (Q8IBS5 whole entry, looked up): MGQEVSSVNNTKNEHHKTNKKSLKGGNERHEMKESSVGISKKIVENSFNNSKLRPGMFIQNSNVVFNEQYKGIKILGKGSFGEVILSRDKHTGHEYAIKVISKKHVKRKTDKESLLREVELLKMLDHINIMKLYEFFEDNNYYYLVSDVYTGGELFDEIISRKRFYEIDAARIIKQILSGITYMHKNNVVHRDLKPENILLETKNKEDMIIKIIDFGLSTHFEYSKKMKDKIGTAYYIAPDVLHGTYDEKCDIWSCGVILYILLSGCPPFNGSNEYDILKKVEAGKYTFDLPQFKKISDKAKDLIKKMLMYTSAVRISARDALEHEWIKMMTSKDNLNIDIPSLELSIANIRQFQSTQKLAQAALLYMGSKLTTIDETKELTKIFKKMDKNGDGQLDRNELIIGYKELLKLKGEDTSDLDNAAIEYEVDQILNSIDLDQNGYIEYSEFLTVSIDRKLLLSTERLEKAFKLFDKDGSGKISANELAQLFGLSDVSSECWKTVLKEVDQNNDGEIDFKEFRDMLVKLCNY

The results in this text go back to PubChem BioAssay.

SMILES strings stand for the structures. A number with no mark means an inactive call. For some assays here: Results with a measured potency or affinity are listed apart. Calls of active or inactive are those of the source. Unless noted, how the calls were made is not given here.

The inhibition is the drop in the measured response relative to a control, in per cent. In the case of `O=C(Nc1ccc2ccccc2n1)c1ccccc1-c1ccccc1`, the growth inhibition in experiment [1] was 83% (active); in experiment [4] it was 90% (active). Moreover, the inhibition in experiment [2] is 14%; in experiment [3] it was 0%. Moreover, the result in experiment [5], in experiment [6], in experiment [7] and in experiment [8] was inactive.

In the case of `Clc1ccc(Nc2nc(-c3ccccn3)cs2)nc1`, the growth inhibition in experiment [1] is 90% (active); in experiment [4], 95% (active). Moreover, the results for the inhibition in experiment [2] and in experiment [3] were 36% and -1%, respectively. In addition, the result in experiment [5], in experiment [6], in experiment [7] and in experiment [8] was inactive.

As for `CCc1cc(=O)[nH]c(-n2nc(C)cc2NC(=O)CC(c2ccccc2)c2ccccc2)n1`, the figures for the growth inhibition in experiment [1] and in experiment [4] were 75% (active) and 92% (active), respectively. Further, the inhibition in experiment [2] is 37%; in experiment [3], 4%. In addition, the result in experiment [5], in experiment [6], in experiment [7] and in experiment [8] was inactive.

Consider `COc1ccc2nc(C)cc(NN=Cc3ccccc3[N+](=O)[O-])c2c1`, for which the growth inhibition was 99% (active) in experiment [1] and 101% (active) in experiment [4]. Besides, the inhibition in experiment [2] is 2%; in experiment [3], -2%. Besides, the outcome in experiment [5], in experiment [6], in experiment [7] and in experiment [8] was inactive.

For `CN1CCN(Cc2cc3cc(NC(=O)/C=C/c4cccc(Cl)c4)ccc3s2)CC1`, the values for the growth inhibition in experiment [1] and in experiment [4] were 72% (active) and 100% (active), respectively. The inhibition in experiment [2] was 54% (active); in experiment [3], 1%. The result in experiment [5], in experiment [6], in experiment [7] and in experiment [8] was inactive.

On to `CC1CN(C(=O)c2sc3ccccc3c2Cl)CC(C)O1` (configuration not stated), for which the growth inhibition in experiment [1] is 98% (active); in experiment [4], 101% (active). Further, the inhibition was -5% in experiment [2] and 3% in experiment [3]. The outcome in experiment [5], in experiment [6], in experiment [7] and in experiment [8] was inactive.

For the compound `O=C(Nc1ccc(-c2cccc(-c3nc4ccccc4[nH]3)c2)cc1)Nc1ccsc1`, the growth inhibition was 90% (active) in experiment [1] and 101% (active) in experiment [4]. Also, the inhibition was 56% (active) in experiment [2] and -7% in experiment [3]. The result in experiment [5], in experiment [6], in experiment [7] and in experiment [8] was inactive.

For the compound `CCN(CCCN1CCCCC1)c1cc(C)nc(Nc2ccc(C)cc2C(F)(F)F)n1`, the values for the growth inhibition in experiment [1] and in experiment [4] were 35% and 101% (active), respectively. Further, the inhibition is 23% in experiment [2] and -2% in experiment [3]. Besides, the outcome in experiment [5], in experiment [6], in experiment [7] and in experiment [8] was inactive.

For `CC1CCN(Cc2ccc(NC(=O)c3cc4ccc5cccnc5c4[nH]3)cc2)CC1`, the growth inhibition is 93% (active) in experiment [1] and 101% (active) in experiment [4]. In addition, the inhibition in experiment [2] was 10%; in experiment [3], -1%. Moreover, the result in experiment [5], in experiment [6], in experiment [7] and in experiment [8] was inactive.

`Cc1ccnc2nc(C(=O)Nc3cc(Cl)ccc3N3CCOCC3)nn12`: the growth inhibition in experiment [1] is 63% (active); in experiment [4], 84% (active). Further, the inhibition is -4% in experiment [2] and -1% in experiment [3]. Further, the result in experiment [5], in experiment [6], in experiment [7] and in experiment [8] was inactive.

Consider `COc1cc(COc2c(C)nc(N)nc2N)cc(OC)c1OC`, for which the growth inhibition in experiment [1] is -5%; in experiment [4] it was 100% (active). For the same compound, the inhibition is 7% in experiment [2] and -9% in experiment [3]. Besides, the result in experiment [5], in experiment [6], in experiment [7] and in experiment [8] was inactive.

As to `Cc1ccc(CN2CCCN(Cc3cccc(NC(=O)c4ccc(Cl)c(Cl)c4)c3)CC2)cc1`, the growth inhibition in experiment [1] was 18%; in experiment [4] it was 96% (active). The inhibition in experiment [2] was 32%; in experiment [3], -1%. The result in experiment [5], in experiment [6], in experiment [7] and in experiment [8] was inactive.

Turning to `N#Cc1ccc(/C=C/C(=O)NCCCCCN2CCN(C(=O)Nc3ccc(Cl)c(C(F)(F)F)c3)CC2)cc1`, the results for the growth inhibition in experiment [1] and in experiment [4] were -7% and 94% (active), respectively. Further, the values for the inhibition in experiment [2] and in experiment [3] were 42% and -1%, respectively. Moreover, the outcome in experiment [5], in experiment [6], in experiment [7] and in experiment [8] was inactive.

`COc1cccc(C=Cc2nc(=O)c3ccccc3o2)c1OC`: the growth inhibition in experiment [1] and in experiment [4] was 97% (active) in each case. The inhibition was -19% in experiment [2] and 7% in experiment [3]. Also, the outcome in experiment [5], in experiment [6], in experiment [7] and in experiment [8] was inactive.

Turning to `CCCCCCn1c(Sc2ccc(C#N)c([N+](=O)[O-])c2)nnc1-c1ccc(N(C)C)cc1`, the growth inhibition is 25% in experiment [1] and 92% (active) in experiment [4]. In addition, the inhibition was -1% in experiment [2] and 7% in experiment [3]. The result in experiment [5], in experiment [6], in experiment [7] and in experiment [8] was inactive.

Take `O=C(Nc1cccc(-c2ccc(-c3nc4ccc(F)cc4[nH]3)cc2)c1)c1ccncc1`: the growth inhibition in experiment [1] is 96% (active); in experiment [4] it was 101% (active). Also, the inhibition is 52% (active) in experiment [2] and -5% in experiment [3]. The result in experiment [5], in experiment [6], in experiment [7] and in experiment [8] was inactive.

With `Cc1cc(N)ncc1-c1ccc(NC(=O)Nc2cc(C(F)(F)F)ccc2F)cc1`, the growth inhibition in experiment [1] is 23%; in experiment [4], 100% (active). The results for the inhibition in experiment [2] and in experiment [3] were 15% and 3%, respectively. The result in experiment [5], in experiment [6], in experiment [7] and in experiment [8] was inactive.

With `NC(N)=NC(=O)Nc1cc(Cl)c(F)c(Cl)c1`, the growth inhibition is 64% (active) in experiment [1] and 100% (active) in experiment [4]. In addition, the inhibition was 22% in experiment [2] and -4% in experiment [3]. Besides, the result in experiment [5], in experiment [6], in experiment [7] and in experiment [8] was inactive.

For the compound `CN1CCC[C@H]1COc1ccc(CN2CC[C@H](NC(=O)c3ccc(Cl)c(Cl)c3)C2)cc1Cl`, the growth inhibition in experiment [1] is 44%; in experiment [4] it was 97% (active). Moreover, the inhibition was 53% (active) in experiment [2] and -2% in experiment [3]. Further, the outcome in experiment [5], in experiment [6], in experiment [7] and in experiment [8] was inactive.
